Screening results from PubChem BioAssay.
Compounds with a hit are over-represented: about 7% of the library has one in this group of screens.
ATXN viability = cell viability loss in ATXN counter-screen. S2 cells (HEK-293 line with an ATXN2-luciferase reporter) viability, CellTiter-Fluor protease fluorescence, 24 h. Potency, µM (highest dose often 56.7 µM), most hits filed as cytotoxic. actives 0.49% (n = 400,000); also: potency is read from the fitted curve at half-maximal effect; nearly all actives have a fitted effect of over 40% in size
D3 ag = agonists of human D3 dopamine receptor | P35462 | D3R DiscoveRx beta-arrestin cells, luminescence, 90 min | max activation, % | actives 0.58% (n = 410,000); in the data active = max activation above about 30%; also: 0% is about no effect
Target sequence (P35462 whole entry, looked up): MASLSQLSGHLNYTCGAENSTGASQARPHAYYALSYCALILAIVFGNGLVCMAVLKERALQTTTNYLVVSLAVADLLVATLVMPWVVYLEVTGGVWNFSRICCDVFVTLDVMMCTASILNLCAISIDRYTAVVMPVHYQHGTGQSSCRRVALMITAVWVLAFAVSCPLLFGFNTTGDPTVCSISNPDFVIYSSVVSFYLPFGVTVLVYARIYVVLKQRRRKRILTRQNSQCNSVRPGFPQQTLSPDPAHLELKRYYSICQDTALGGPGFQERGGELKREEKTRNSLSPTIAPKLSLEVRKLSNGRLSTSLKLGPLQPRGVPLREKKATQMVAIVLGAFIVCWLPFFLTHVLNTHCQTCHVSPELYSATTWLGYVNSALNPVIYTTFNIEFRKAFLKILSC
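Agonist-mode cell screen: cells plated at 1500/well and incubated overnight at 37 °C, then exposed to library compounds for 90 min at 37 °C. Detection reagent was added for 30–60 min at room temperature, and luminescence was read.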
ATXN2 expr inh = ATXN2 expression inhibition; Potency, µM (titrated, usually from 57 µM), inactives show top-dose activity change, negative = inhibition, hits mostly inhibitors; AID 1745845; actives 0.72% (n = 360,000); HEK-293 ATXN2-luciferase reporter, luminescence, 24 h; also: potency is read from the fitted curve at half-maximal effect; % is scaled to controls: 0 for no effect and ±100 for the full control effect; nearly all actives have a fitted effect of over 55% in size
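ATXN2-luciferase reporter cells (luciferase flanked by upstream and downstream ATXN2 gene portions) were treated 24 h at 37 °C with compounds at up to 57 uM. SteadyGlo luminescence gave expression; GF-AFC fluorescence gave viability.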
IL-1B inflam inh = blocks inflammasome-driven IL-1 beta release; activity change, % at 57.5 µM; actives 4.7% (n = 360,000); THP-1 LPS/ATP IL-1B secretion, AlphaLISA, 16 h; hits give low values; AID 743279; in the data active = activity change below about -50%; inconclusive = mostly about -30% to -49%; also: % is scaled to controls: 0 for no effect and ±100 for the full control effect
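THP-1 cells pretreated 1 hr with compounds (up to 57.5 uM final), then stimulated with LPS (250 ng/mL final) plus ATP (1.25 mM final); secreted IL-1B measured by AlphaLISA after 16 hr, decreased signal indicating inhibition.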
DRD3 antagonist = D3 dopamine receptor (human) antagonism. P35462. max response, negative = inhibition, %. actives 2.5% (n = 360,000). D3R cells, DiscoveRx beta-arrestin luminescence, antagonist mode; hits give low values; in the data active = max response below about -50%; inconclusive = no clear call, values can overlap the other calls; also: % is scaled to controls: 0 for no effect and ±100 for the full control effect
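Cells expressing the human receptor were seeded at 1500 cells/well, incubated overnight at 37 degrees C in 5% CO2, then exposed to library compounds with dopamine controls for 90 minutes at 37 degrees C before luminescent detection.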
a7 integrin act = activates integrin-mediated alleviation for muscular dystrophy; alpha7betagal myoblasts, beta-gal FDG fluorescence, 48 h; actives 0.064% (n = 350,000); Potency, µM (doses to about 38.3 µM), without a hit: at the top dose activation, usual class: activators;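 also: potency is read from the fitted curve at half-maximal effect; 100% = response of the positive control SU9516; nearly all actives have a fitted effect of over 60% in size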
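Alpha7betagal+/- myoblasts (passage 13) were plated 16-24 hr, then exposed to compounds (1:260 dilution of DMSO stock) for 48 hours at 37C. After MPER lysis, β-galactosidase reporter activity was read as FDG fluorescence (ex 480/em 540) after 30 minutes.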
Numbers without * were called inactive; i = inactive; ? = inconclusive; · = no result shown; [ ] = dose if it differs, or a comment. Unless noted, calls follow the shape of the dose curve; as a rule, active = well fitted curve in the direction sought with a large enough effect; inconclusive = small, poorly fitted or top-dose-only effect, or another doubt; inactive = no such curve, though single readings can be large; an effect the other way counts as inactive or inconclusive.

SMILES	ATXN viability	D3 ag	ATXN2 expr inh	IL-1B inflam inh	DRD3 antagonist	a7 integrin act
CCc1ccccc1NC(=O)C(CC)Sc1nc2cc3c(cc2c(=O)n1Cc1ccco1)OCO3 (stereo not given)	18µM*	-1	16µM*	7	-18	15%
O=C(Nc1ccc(Br)cc1)c1csc(-c2ccncc2)n1	?	-3	-22%[11.3 µM]	-13	0	-10%
O=C(CN1CCN(S(=O)(=O)N2CCCCCC2)CC1)Nc1ccc(Br)cc1	?	3	-8%	-27	10	1%
C=C1C(=O)[C@]23C[C@H]1CCC2[C@]1(C)C(=O)CC[C@@](C)(C(=O)O)C1C[C@@H]3O (stereo not given in full)	13µM*	-5	8.9µM*	-109*	-18	·
Cc1cc(=O)n2nc(N3CCC(C(=O)N4CCN(C)CC4)CC3)sc2n1	i	6	3%	7	?	-5%
CCOc1ccc(/C=C(\C#N)c2nc(-c3cc4ccccc4oc3=O)cs2)c(OCC)c1	i	3	1%	·	·	·
O=C(CCS(=O)(=O)c1ccc(Cl)cc1)N1CCN(c2ccc(F)cc2)CC1	i	23	-20%	-21	5	-7%
CCOC(=O)C1=C(C)N=C2c3ccccc3C(=O)C2C1c1ccc(Cl)cc1 (stereo not given)	i	-19	-11%	-52*	?	-17%
CC(C)(C)c1cc(C(=O)NNc2ccc(OC(F)(F)F)cc2)n(Cc2ccccc2)n1	i	-4	-34%	·	1	-21%
CSc1ccccc1N=CC1=C(O)CC(C)(C)CC1=O	i	-2	2%	5	?	16%
CCOC(=O)c1cnc2c(ccc3ccccc32)c1NCCN(C)C	i	-13	·	-58*	-23	-44%
CC1CCCC(NS(=O)(=O)c2ccc3c(c2)OCCO3)C1C (stereo not given)	i	4	-1%	27	-2	24%
CCCCN(C(=O)c1cnccn1)c1c(N)n(CCC)c(=O)[nH]c1=O	i	4	0%	17	14	-25%
O=C(C[C@H]1C/C=C\CC[C@H](Cc2ccc(F)cc2)C(=O)O[C@@H](c2ccccc2)CNC1=O)N[C@@H](CO)Cc1ccccc1	?	-28	?	63	-17	-16%
COc1cc(Cl)c(CN2CCCC(CO)(Cc3ccccc3)C2)cc1OC (stereo not given)	i	-3	-16%	-25	12	-10%
O=C(Nc1sc2c(c1C(=O)NCCCO)CCCC2)c1ccccc1	i	2	-19%	-69*	12	-17%
CCCCCCCCSC1=CC(=O)C(OC)=C(OC)C1=O	?	-13	·	0	-106*	-63%
Nc1cccc2nc3ccccc3cc12	·	-3	7.9µM*	23	-15	·
O=C(c1ccco1)N1CCN(CC(O)COc2ccc(Br)cc2)CC1 (stereo not given)	i	35*	-26%	?	-6	3%
COc1ccc(NC(=O)CCCC(=O)O)cc1Cl	i	7	-20%	-2	-50*	?
COC(=O)[C@@]1(Cc2ccc(OC)cc2)[C@H]2c3cc(C(=O)N4CCCC4)n(CCc4c[nH]c5ccccc45)c3C[C@H]2CN1C(=O)c1ccccc1	?	2	-4%	-3	14	·
Cc1ccn2c(C(=O)N/N=C\c3ccc4c(c3)OCO4)c(C)nc2c1	i	2	-6%	12	-13	6%
CSc1ccc(CCNC(=O)Cn2ccc3cc(S(=O)(=O)N4CCCCCC4)ccc32)cc1	i	-20	-24%	·	·	·
COc1ccc(OC)c(NC(=O)CCc2nnc3ccc(N4CCC(C)CC4)nn23)c1	i	0	-21%	-50*	-29	?
O=C(Nc1ccc(Cl)c(-c2nc3ccccc3o2)c1)c1cccc2c(Cl)cccc12	i	1	12%	·	·	·
CCN1C(=O)[C@H]2[C@@H](c3ccc(-c4ccc(C(C)=O)cc4)cc3)N[C@@](Cc3ccccc3)(C(=O)OC)[C@H]2C1=O	?	-4	-4%	-20	-13	17%
CCCCC1OC23CCCCC2C(C#N)(C#N)C1(C#N)C(=N)O3 (stereo not given)	i	12	-1%	-102*	23	-23%
Cc1ccc(-c2[nH]ncc2C(=O)c2ccc(Br)cc2)c(O)c1	i	2	-9%	-82*	5	-17%
COc1ccc(S(=O)(=O)N(C)c2ccc(C(=O)N3CCCCC3)cc2)cc1	i	38*	-17%	0	23	-30%
